What all share (experiment): NCI-60 one-dose screen, 48 h (100 = growth as untreated, 0 = no growth, -100 = all killed)
What all share (conditions): 10 µM unless noted

Experiment [1] relates to NCI-H23 lung.
For experiment [2], the system named is NCI-H226 lung.
Experiment [3] concerns NCI-H322M lung.
The subject of experiment [4] is HOP-62 NSCLC.
Experiment [5] relates to NCI-H460 lung.
Experiment [6] deals with HOP-92 NSCLC.
In experiment [7] the test system is NCI-H522 lung.
Experiment [8] relates to A549/ATCC NSCLC.
In experiment [9] the test system is 786-0 renal.
Experiment [10] has as its system COLO 205 colon.

Structures are written as SMILES. About 83,000 compounds went through this panel and 20% of them were active in at least one assay; those are over-represented in the sample as a whole.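 Assay: single dose, 48 h. Readout: percent growth (0 = no net growth; negative = cell death). Active: <10.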 Unmarked numbers belong to inactive results. The source made the active and inactive calls.

Take `CC(=O)[C@H]1CC[C@H]2[C@@H]3CC[C@H]4C[C@H](N)CC[C@]4(C)[C@H]3CC[C@]12C`: the growth is 86.7% in experiment [1]; 95.7% in experiment [2]; 107% in experiment [3]; 77.1% in [4]; 79.9% in experiment [5]; 7.56% (active) in [6]. Besides, the growth in experiment [7] is 77.3%; in experiment [8] it was 66.4%; in experiment [9] it was 60.7%; in experiment [10], 49.3%.
In the case of `CCOC(=O)N[C@H]1CCc2c(Br)c(OC)c(OC)c(OC)c2-c2ccc(SC)c(=O)cc21`, the growth in [1] is 31.2%; in [2], 10.3%; in experiment [3], 35.3%; in [4] it was 34.9%; in experiment [5] it was -7.92% (active); in [6], -4.54% (active). The growth in [7] is 13.2%; in experiment [8] it was 20.9%; in experiment [9], 9.3% (active); in [10], 5.51% (active).
Regarding `CCCCCCCC[N+](C)(CCCCCCCC)CCCCCCCC`, the growth in experiment [1] was -97% (active); in [2], -86.2% (active); in [3] it was -100% (active); in [4] it was -92.2% (active); in experiment [5], -100% (active); in [6], -70% (active). In addition, the growth in experiment [7] is -99.9% (active); in experiment [8] it was -100% (active); in experiment [9] it was -95.7% (active); in experiment [10], -60.7% (active).
With `C=C1C(=O)O[C@H]2[C@H]1CC/C(COC(=O)C(=O)c1cn(Cc3ccccc3)c3ccccc13)=C\CC[C@@]1(C)O[C@@H]21`, the growth is -51.7% (active) in experiment [1]; -70.3% (active) in [2]; -25.6% (active) in experiment [3]; 2.07% (active) in experiment [4]; -11.4% (active) in [5]; -46.7% (active) in experiment [6]. In addition, the growth is -69% (active) in experiment [7], -42.7% (active) in experiment [8], -75.3% (active) in [9] and -52.4% (active) in experiment [10].
For `CCOC(=O)[C@@H](C)C[C@H](Cc1ccccc1)NC(=O)c1csc([C@@H](C[C@H](C(C)C)N(C)C(=O)CNC(=O)[C@H]2CCCCN2C)OC(C)=O)n1`, the growth was 31.7% in experiment [1]; 69.9% in experiment [2]; 44.7% in experiment [3]; 23.5% in experiment [4]; 5.98% (active) in [5]; 47.5% in experiment [6]. The growth in [7] is -12.8% (active); in [8], 16.4%; in [9], 19.8%; in experiment [10] it was -11.6% (active).
Regarding `NC(=Nc1ccccc1)N[N+](=O)[O-]`, the growth in experiment [1] was 93.7%; in experiment [2] it was 90.1%; in experiment [3] it was 109%; in experiment [4], 104%; in experiment [5], 105%; in experiment [6], 118%. Moreover, the growth in [7] is 115%; in [8], 107%; in experiment [9], 113%; in experiment [10] it was 107%.
As to `CCCCCCCCC(CO)NCCc1ccccc1` (stereo not given), the growth in experiment [1] was 105%; in [2], 98.6%; in experiment [3] it was 88.8%; in experiment [4] it was 98%; in experiment [5] it was 102%; in experiment [6] it was 77.9%. Further, the growth in experiment [7] was 73.7%; in experiment [8] it was 83.7%; in experiment [9], 102%; in [10] it was 107%.
Regarding `CCn1c2ccccc2c2cc(C(=O)c3cccc4c3CCCN4)ccc21`, the growth in experiment [1] is 100%; in [2] it was 92.2%; in experiment [3], 102%; in experiment [4] it was 95.7%; in experiment [5], 101%; in experiment [6], 101%. Moreover, the growth in experiment [7] is 115%; in experiment [8] it was 106%; in [9], 99%; in experiment [10] it was 102%.
On to `CC[C@H](C)[C@H](NC(=O)C12C3C4C1C1C2C3C41NC(C)=O)C(=O)N(C)[C@H](C[C@@H](OC(C)=O)c1nc(C(=O)N[C@@H](Cc2ccccc2)C[C@H](C)C(=O)OC)cs1)C(C)C` (stereo not given in full), for which the growth in experiment [1] was 25.1%; in experiment [2], 31.7%; in experiment [3], 51.5%; in experiment [4], 22.4%; in experiment [5], 3.63% (active); in [6], 30.2%. Moreover, the growth in experiment [7] is 6.65% (active); in [8] it was 27.7%; in experiment [9] it was 12%; in [10], -26.1% (active).
Consider `COc1cc(/C=C\c2cc(OC)c(OC)c(OC)c2)cc(NS(=O)(=O)c2cccc(Cl)c2)c1OC`, for which the growth in [1] is 22.9%; in [2] it was 51.8%; in experiment [3] it was 50%; in experiment [4] it was 63.2%; in [5] it was 6.99% (active); in experiment [6], 47%. For the same compound, the growth in experiment [7] was 9.96% (active); in experiment [8] it was 21.4%; in experiment [9], 6.56% (active); in experiment [10] it was -68.2% (active).
With `Clc1ccc(COC(Cn2ccnc2)c2ccc(Cl)cc2Cl)cc1` (stereo not given), the growth in experiment [1] is 54.2%; in experiment [2], 70.2%; in [3] it was 84.9%; in [4] it was 75.1%; in experiment [5], 33.2%; in experiment [6], 26%. The growth was 36.4% in [7], 51.7% in [8], 68.5% in experiment [9] and 68.8% in [10].
As to `C[CH2][Sn]([Cl])([Cl])[CH2]C.Oc1ccccc1C=NCCN=Cc1ccccc1O`, the growth in experiment [1] is 103%; in [2], 99.1%; in experiment [3], 101%; in experiment [4] it was 99.2%; in [5], 107%; in [6], 95.2%. For the same compound, the growth in experiment [7] is 9.48% (active); in experiment [8], 96%; in experiment [9], 116%; in [10], 116%.
As for `Fc1ccc(N2COOC3(OOC2)C2CC4CC(C2)CC3C4)cc1`, the growth in experiment [1] is 69.4%; in experiment [2] it was 105%; in experiment [3] it was 91.1%; in [4], 83.6%; in experiment [5], 101%; in experiment [6], 29%. The growth was 85.2% in [7], 90.2% in experiment [8], 12.6% in experiment [9] and 116% in [10].

The values above are taken from PubChem BioAssay (NCI).
